Data taken from paper PMC5540273 (PLoS ONE, 2017).

test system: PRKD3
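Further: kd values determined as follow-up on hits from a single-replicate KINOMEscan panel screen.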

SMILES	Kd [µM]
COC(=O)C(Cc1ccccc1)NC(=O)NC1CCN(c2ccnc(Nc3ccc(F)cc3)n2)C1 (centres unmarked) [GSK1379714]	> 10
Cc1ccccc1-c1cc(-c2c[nH]nc2-c2ccccn2)ccn1 [GW680061]	> 10
FC(F)(F)c1ccccc1-c1cc(-c2c[nH]nc2-c2ccccn2)ccn1 [GW679396]	> 10
COc1ccc(Nc2nccc(N3CCC(NC(=O)c4cc5ccccc5s4)C3)n2)cc1 (centres unmarked) [GSK1379738]	> 10
COc1cccc(C2=C(Nc3cc(Cl)c(O)c(Cl)c3)C(=O)NC2=O)c1 [SB-390767]	> 10
COc1ccc(Nc2nccc(-c3ccc(NC(=O)c4cc5cc(F)ccc5[nH]4)cc3)n2)cc1 [GSK1229496]	> 10
CS(=O)(=O)CCNCc1nc(-c2ccc3ncnc(Nc4ccc(OCc5ccccc5)c(Cl)c4)c3c2)cs1.Cl [GW582764]	> 10

test system: PRKG2

SMILES	Kd [µM]
Cn1cncc1C(=O)NC1CCN(c2ccnc(Nc3ccc(F)cc3)n2)C1 (centres unmarked) [GSK1379717]	> 10
CNC(=O)c1ccc(C)c(-n2c(C)cc(OCc3ccc(F)cc3F)c(Br)c2=O)c1	> 10
CNc1cc(-c2ccc3c(N)n[nH]c3c2)nc(N)n1 [GSK2224810]	0.039
Cn1cnc2c(N)ncnc21 [SKF-97623]	> 10
COc1ccc(Nc2nccc(N3CCC(NC(=O)C(C)c4ccc(Cl)cc4)C3)n2)cc1 (centres unmarked) [GSK1379735]	> 10
Cn1cncc1-c1cc2c(Nc3ccc(OCc4ccccc4)cc3)ncnc2cn1 [GW281179]	3.3
NS(=O)(=O)c1cccc(N/C=C2\C(=O)Nc3ccc(S(=O)(=O)Cc4c(Cl)cccc4Cl)cc32)c1 [GSK398099]	> 10
CC[C@@H]1CO[C@H](C(=O)Nc2ccccc2)CN1c1cc(-c2ccc3c(N)n[nH]c3c2)nc(NC)n1 [GSK2376236]	0.4
Cc1c(Cn2c(C)c(C)n3c(=O)cc(N4CCOCC4)nc23)cccc1C(F)(F)F [GSK2328680]	> 10

test system: RIOK1

SMILES	Kd [µM]
O=C(Nc1n[nH]c2cc(-c3ccsc3)ccc12)C1CC1 [SB-732932]	0.18
CNc1cc(-c2ccc3c(N)n[nH]c3c2)nc(N)n1 [GSK2224810]	1.1
Nc1cccc(-c2ccc3c(N)n[nH]c3c2)n1 [GSK2192730]	0.39
CC(C)c1cc(-c2ccc3c(N)n[nH]c3c2)nc(N)n1 [GSK2250882]	0.58
